Shown are actives, neighbours in structure and some others; about 12% of the full set was active somewhere.
Sfp PPTase inh – inhibitors of Bacillus subtilis Sfp phosphopantetheinyl transferase | Q9F4F7 | Biochemical Sfp PPTase activity, qHTS | Potency, µM, for inactives: largest response in the series, negative = inhibition, actives largely listed as inhibitors | actives 3.5% (n = 310,000) | AID 1490;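 also: the enzyme is Sfp with the accession as filed and its product quenches rhodamine fluorescence; 0% = enzyme reaction without inhibitor and -100% = no enzyme wells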
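Fluorescence-quenching assay: 15 nM Sfp-PPTase preincubated 15 min at room temperature with compound, then 5 uM rhodamine-CoA and 12.5 uM BHQ-2-labelled YbbR peptide added. Fluorescence (ex 525/em 598 nm) read at start and after 30 min; difference gives rate.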
JMJD2A Tudor – blocks the human JMJD2A Tudor domain; AlphaScreen JMJD2A-Tudor / H3K4me3 peptide binding; Potency, µM (top dose mostly 114 µM), for inactives: top-dose activity change, negative = inhibition, actives largely listed as inhibitors; actives 4.4% (n = 390,000); AID 504339; also: % is scaled to controls: 0 for no effect and ±100 for the full control effect; nearly all actives have a fitted effect of over 50% in size
BAZ2B block – inhibitors of human BAZ2B bromodomain; AlphaScreen BAZ2B-H3K14Ac peptide displacement; Potency, µM (titrated, usually from 114 µM), for the others: at the top dose activity change, negative = inhibition, hits mostly inhibitors; Q9UIF8; actives 4.4% (n = 360,000); AID 504333; also: % is scaled to controls: 0 for no effect and ±100 for the full control effect; nearly all actives have a fitted effect of over 60% in size
Target sequence (Q9UIF8 whole entry, looked up): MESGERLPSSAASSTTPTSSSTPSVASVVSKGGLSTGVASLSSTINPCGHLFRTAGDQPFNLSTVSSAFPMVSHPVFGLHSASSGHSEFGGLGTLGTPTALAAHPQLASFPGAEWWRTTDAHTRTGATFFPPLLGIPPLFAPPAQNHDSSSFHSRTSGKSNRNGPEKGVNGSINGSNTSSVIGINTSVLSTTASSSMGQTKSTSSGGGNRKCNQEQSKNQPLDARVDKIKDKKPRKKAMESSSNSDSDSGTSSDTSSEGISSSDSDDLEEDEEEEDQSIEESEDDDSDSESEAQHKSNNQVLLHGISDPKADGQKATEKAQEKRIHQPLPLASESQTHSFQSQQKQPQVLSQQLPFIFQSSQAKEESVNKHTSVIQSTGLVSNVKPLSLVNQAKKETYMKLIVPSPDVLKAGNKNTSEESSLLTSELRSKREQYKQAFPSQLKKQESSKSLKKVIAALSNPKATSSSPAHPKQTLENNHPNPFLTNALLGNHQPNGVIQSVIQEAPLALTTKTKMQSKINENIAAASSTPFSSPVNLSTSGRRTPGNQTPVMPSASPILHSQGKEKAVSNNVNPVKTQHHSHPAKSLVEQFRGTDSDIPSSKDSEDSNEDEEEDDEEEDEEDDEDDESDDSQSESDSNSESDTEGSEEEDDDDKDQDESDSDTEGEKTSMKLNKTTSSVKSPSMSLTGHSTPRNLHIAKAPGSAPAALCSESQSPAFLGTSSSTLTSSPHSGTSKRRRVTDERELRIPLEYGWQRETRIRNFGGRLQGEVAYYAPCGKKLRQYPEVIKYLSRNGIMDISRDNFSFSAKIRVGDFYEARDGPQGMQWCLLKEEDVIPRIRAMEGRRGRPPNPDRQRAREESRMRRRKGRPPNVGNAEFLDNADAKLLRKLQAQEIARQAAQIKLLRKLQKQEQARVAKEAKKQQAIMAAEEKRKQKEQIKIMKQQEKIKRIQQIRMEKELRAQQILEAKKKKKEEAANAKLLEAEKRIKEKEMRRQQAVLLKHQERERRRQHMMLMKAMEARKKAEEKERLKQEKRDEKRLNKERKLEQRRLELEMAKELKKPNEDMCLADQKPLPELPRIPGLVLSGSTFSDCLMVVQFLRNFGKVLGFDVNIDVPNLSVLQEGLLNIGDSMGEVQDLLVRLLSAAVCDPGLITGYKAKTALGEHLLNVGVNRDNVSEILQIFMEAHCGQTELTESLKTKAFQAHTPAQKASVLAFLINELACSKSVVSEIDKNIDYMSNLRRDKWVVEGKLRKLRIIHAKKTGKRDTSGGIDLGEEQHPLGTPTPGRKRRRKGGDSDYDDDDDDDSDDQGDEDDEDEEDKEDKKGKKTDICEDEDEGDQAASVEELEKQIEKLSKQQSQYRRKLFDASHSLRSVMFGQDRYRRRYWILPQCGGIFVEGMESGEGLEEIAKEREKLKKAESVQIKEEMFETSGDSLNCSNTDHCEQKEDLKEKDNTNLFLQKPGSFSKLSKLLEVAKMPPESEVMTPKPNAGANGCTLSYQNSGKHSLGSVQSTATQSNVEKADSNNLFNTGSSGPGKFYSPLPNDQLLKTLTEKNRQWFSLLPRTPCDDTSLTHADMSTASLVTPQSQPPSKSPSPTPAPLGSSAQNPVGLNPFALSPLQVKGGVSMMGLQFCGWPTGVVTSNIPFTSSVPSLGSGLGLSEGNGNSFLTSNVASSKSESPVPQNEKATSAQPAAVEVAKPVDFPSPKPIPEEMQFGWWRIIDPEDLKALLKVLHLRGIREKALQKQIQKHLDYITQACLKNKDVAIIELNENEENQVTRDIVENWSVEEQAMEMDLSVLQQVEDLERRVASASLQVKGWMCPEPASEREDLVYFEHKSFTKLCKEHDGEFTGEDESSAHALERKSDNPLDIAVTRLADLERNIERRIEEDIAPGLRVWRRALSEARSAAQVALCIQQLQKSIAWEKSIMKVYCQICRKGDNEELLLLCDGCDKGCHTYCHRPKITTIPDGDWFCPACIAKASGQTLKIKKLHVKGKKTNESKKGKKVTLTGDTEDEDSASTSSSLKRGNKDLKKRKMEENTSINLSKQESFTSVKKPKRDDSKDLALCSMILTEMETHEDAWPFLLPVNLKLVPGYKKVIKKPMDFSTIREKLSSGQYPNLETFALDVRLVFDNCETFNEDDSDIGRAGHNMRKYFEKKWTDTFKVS
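In this displacement format the biotinylated H3(5-23) peptide acetylated at Lys14 serves as ligand at 50 nM, with BAZ2B at 50 nM in PBS pH 7.4 containing 0.01% Tween-20. Donor and acceptor beads are 10 ug/mL final.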
HP1b chromo inh – HP1-beta chromodomain-methylated histone interaction inhibition; P83916; AlphaScreen HP1-beta / biotin-H3K9me3 peptide binding; Potency, µM (series often up to 114 µM), for inactives: at the highest dose activity change, negative = inhibition, usual class: inhibitors; actives 0.56% (n = 390,000); also: nearly all actives have a fitted effect of over 70% in size
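HP1-beta protein (50 nM final) preincubated 30 min at room temperature with biotinylated H3(1-18)K9me3 peptide (50 nM) in PBS pH 7.4, 0.01% Tween-20, then compound added for 30 min. AlphaScreen streptavidin donor/nickel chelate acceptor beads (10 ug/mL final), 30 min dark, luminescence read.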
G9a block – blocks human histone lysine methyltransferase G9a; Q96KQ7; G9a H3K9 monomethylation, AlphaScreen, 2 h; Potency, µM (series often up to 102 µM), without a hit: top-dose activity, negative = inhibition, most hits filed as inhibitors; actives 8.8% (n = 350,000); also: % is scaled to controls: 0 for no effect and ±100 for the full control effect; nearly all actives have a fitted effect of over 75% in size
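G9a (20 nM) was preincubated 15 min with compound, then reacted 2 h at room temperature with 500 nM biotin-H3K9 peptide and 20 µM SAM. Monomethyl-H3K9 detected by AlphaScreen using anti-H3K9me1 antibody.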
An asterisk follows results filed as active; ? = inconclusive; . = no result given; [ ] = another dose, or the depositor's remark. Calls follow the shape of the dose curve; as a rule, active = well fitted curve in the direction sought with a large enough effect; inconclusive = small, poorly fitted or top-dose-only effect, or another doubt; inactive = no such curve, though single readings can be large; an effect the other way counts as inactive or inconclusive. Potency is read from the fitted curve at half-maximal effect.

SMILES	Sfp PPTase inh	JMJD2A Tudor	BAZ2B block	HP1b chromo inh	G9a block
CN(CC(=O)Nc1ccc(N2CCOCC2)cc1)C(=O)c1cccc(Cl)c1Cl	.	-12%	-29%	21%	?
Cc1ccc2nc(SCC(=O)N(C)C3CCS(=O)(=O)C3)[nH]c2c1 (centres undefined)	.	-5%	-3%	30%	-8%[12.7 µM]
O=C1Nc2cccnc2Sc2ccccc21	-1%	-15%	-3%	-4%	28µM*
CCN(CC)CCn1c(NCc2cccc(OC)c2OC)nc2ccccc21	10%	-19%	2%	23%	1%[12.7 µM]
COC(=O)c1c(-c2ccccc2)csc1NC(=O)C1CC=CCC1C(=O)O (centres undefined)	-6%	50µM*	?	?	45µM*
CCOC(=O)c1c(C)[nH]c(-c2csc(N)n2)c1C	35µM*	?	?	?	28µM*
CCc1ccc(N=CC2=C(O)CC(c3ccco3)CC2=O)cc1 (centres undefined)	79µM*	-9%	-3%	17%	?
CCS(=O)(=O)N1CCC(NC(=O)C(Cc2cccc(OC)c2OC)NC(C)=O)CC1 (centres undefined)	12%	-8%	13%	34%	.
Cc1occc(=O)c1OCc1ccc(Cl)cc1Cl	13%	-7%	6%	23%	11%
COc1ccc(-c2[nH]c(-c3ccccc3)nc2SCC(=O)NC2CCCC2)cc1	-1%	?	?	?	-48%[59 µM]
CCCCCC(=O)N(CN1C(=O)CCC1=O)c1ccccc1	9%	-1%	1%	37%	-10%[59 µM]
Cc1ccc(-n2c3c(cc(-c4nc(-c5ccc(Cl)cc5)cs4)c2=O)C(=O)CC(C)(C)C3)cc1C	.	15%	-1%	47%	16µM*
CCN(CC)CCNC(CC(=O)Nc1ccc(Cl)cc1Cl)C(=O)O (centres undefined)	-7%	-33%	4%	26%	8.9µM*
C=C1c2cc(C)ccc2NC(=O)N1c1ccccc1	-9%	-8%	0%	14%	32µM*
Cc1cccc(NC(=O)CSc2nnc(-c3ccco3)c(-c3ccco3)n2)c1C	32µM*	50µM*	35µM*	?	22%[0.501 µM]
Cc1ccc(NN2C(=O)C=C(c3ccccc3)C2=O)cc1	11µM*	-32%	-31%	-33%	10µM*
COC1=C(Nc2ccccc2)C(=O)C(OC)=C(Nc2ccccc2)C1=O	.	-17%	.	20%[57 µM]	.
COc1ccc(NC(=S)N(CCN(C)C)C(C)c2ccco2)cc1 (centres undefined)	6%	-25%	0%	14%	-14%[59 µM]
CCCc1nnc2n1N=C(c1ccc(C)cc1)CS2	7%	-14%	-33%	6%[57 µM]	79µM*
CCCN1CCC2(CC1)NC(C(=O)O)Cc1c2[nH]c2ccccc12 (centres undefined)	-13%	-9%	?	13%	14µM*
COc1ccc(/C(C)=N/OCC(=O)Nc2nc3ccccc3s2)cc1OC	?	-35%	?	-11%	50µM*
Cc1ccc(SCCCCN2CCNCC2)cc1	50µM*	11µM*	40µM*	12%	8.9µM*
O=C(NNS(=O)(=O)c1ccccc1F)c1cc(-c2ccccc2)n[nH]1	11%	-13%	-38%	11%	7%
COC(=O)c1cccc(NC(=O)CSc2nc(O)c(-c3ccccc3)c(=O)[nH]2)c1	16%	-24%	?	22%	71µM*
CC(=O)c1cccc(NC2c3ccccc3C(=O)N2Cc2ccco2)c1 (centres undefined)	6%	-23%	-24%	48%	-6%
Cc1ccc(CNC(=O)Nc2ccccc2)cc1	6%	5%	6%	23%	-33%[12.7 µM]
Nc1c(C(=O)Nc2ccccc2)sc2nc3c(cc12)CN(Cc1ccccc1)CC3	.	-20%	-11%	25%	?
Cc1[nH]c2ccccc2c1N=Nc1ccccc1F	9%	45µM*	40µM*	?	40µM*
CN(C)CCCN(C(=O)c1ccc(S(=O)(=O)N(C)C2CCCCC2)cc1)c1nc2ccc(F)cc2s1	-20%	?	?	-10%	45µM*
COc1ccc(CNc2cccnc2)c(OC)c1OC	.	-6%	.	44%	.

Bioassay records (PubChem BioAssay)
